# About 79,000 compounds went through this panel and 15% of them were active in at least one assay; those are over-represented in the sample as a whole. Unmarked numbers belong to inactive results. Activity calls are given as the source filed them. Cut-off read from the data, not from the text of the source: active = growth inhibition above about 70%; inactive = the rest.
# Legend:
# [1] = NCI Yeast Anticancer Drug Screen. Data for the wt1 strain (AID 149);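 note: 0% = growth of vehicle-treated wt1 cultures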; settings: S. cerevisiae wt1 strain (SPY 50644) growth inhibition, hits give high values
# Procedure, shortened: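 Measured: growth of wt1 yeast under compound versus vehicle treatment, reported as inhibition.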
# [2] = NCI Yeast Anticancer Drug Screen. Data for the rad50EPP+ strain (AID 151);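 note: 0% = growth of vehicle-treated control cultures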; settings: S. cerevisiae rad50 mutant strain, hits give high values
# Procedure, shortened: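 Strain rad50EPP+; compound exposure; % growth inhibition vs vehicle.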
# [3] = NCI Yeast Anticancer Drug Screen. Data for the mgt1 strain (AID 153); settings: S. cerevisiae mgt1 mutant growth inhibition, hits give high values
# Procedure, shortened: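 Read-out: yeast growth inhibition vs vehicle control. Strain mgt1, drawn from a panel altered in DNA damage repair or cell cycle control.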
# [4] = NCI Yeast Anticancer Drug Screen. Data for the rad50 strain (AID 155);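 note: 0% = growth of vehicle-only cultures of the same strain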; settings: S. cerevisiae rad50 strain growth inhibition, hits give high values
# Procedure, shortened: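 Growth of the mutant yeast was measured after compound exposure and referenced to vehicle-treated cultures.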
# [5] = NCI Yeast Anticancer Drug Screen. Data for the mec2-1 strain (AID 157); settings: S. cerevisiae mec2-1 strain, hits give high values
# Procedure, shortened: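 Cells of the genetically defined mec2-1 yeast strain are incubated with test compound. Inhibition of growth is calculated against vehicle-treated controls.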
# [6] = NCI Yeast Anticancer Drug Screen. Data for the rad14 strain (AID 159);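 note: 0% = growth of vehicle-treated control cultures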; settings: S. cerevisiae rad14 strain growth inhibition, hits give high values
# Procedure, shortened: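 Here, inhibition of yeast growth was measured after compound exposure, using a strain with a genetic defect in DNA damage repair and vehicle-treated cultures as the reference.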
# [7] = NCI Yeast Anticancer Drug Screen. Data for the sgs1 mgt1 strain (AID 161);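 note: 0% = growth of cultures given vehicle only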; settings: S. cerevisiae sgs1 mgt1 strain, hits give high values
# Procedure, shortened: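 Read-out: growth inhibition vs vehicle controls. Cells: mutant yeast strain deficient in DNA damage repair.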
# [8] = NCI Yeast Anticancer Drug Screen. Data for the CLN2oe strain (AID 163);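 note: 0% = growth of vehicle-only control cultures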; settings: S. cerevisiae CLN2oe strain, hits give high values
# Procedure, shortened: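 Strain altered in cell-cycle control, incubated with compound; growth compared to solvent-treated controls.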
# [9] = NCI Yeast Anticancer Drug Screen. Data for the cln2 rad14 strain (AID 165);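 note: 0% = growth equal to vehicle treated cultures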; settings: S. cerevisiae cln2 rad14 strain, hits give high values
# Procedure, shortened: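 The screen exposed genetically defined yeast (cln2 rad14) to test compounds and scored growth inhibition relative to vehicle-treated controls.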
# [10] = NCI Yeast Anticancer Drug Screen. Data for the bub3 strain (AID 167); settings: S. cerevisiae bub3 mutant strain, hits give high values
# Procedure, shortened: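 Whole-cell yeast assay. The mutant strain was incubated with compounds, and growth inhibition was determined by comparison with vehicle-treated cells.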
# [11] = NCI Yeast Anticancer Drug Screen. Data for the wt2 strain (AID 169);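 note: 0% = growth of vehicle-treated yeast cultures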; settings: S. cerevisiae wt2 strain growth inhibition, hits give high values
# Procedure, shortened: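 Steps: yeast strain treated with compound; growth recorded; inhibition calculated relative to cultures given vehicle alone.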
# [12] = NCI Yeast Anticancer Drug Screen. Data for the mlh1 strain (AID 171);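 note: 0% = growth of vehicle-treated control cultures of the same strain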; settings: S. cerevisiae mlh1 strain growth inhibition, hits give high values
# Procedure, shortened: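 Yeast screen: mutant strain plus compound, growth scored against vehicle control wells.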
# [13] = NCI Yeast Anticancer Drug Screen. Data for the sgs1 strain (AID 173);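 note: 0% = growth of vehicle-only control cultures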; settings: S. cerevisiae sgs1 mutant, hits give high values
# Procedure, shortened: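 Inhibition of yeast growth served as the measure. The mutant strain was treated with each compound, and growth was normalised to cultures receiving vehicle alone.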
# [14] = NCI Yeast Anticancer Drug Screen. Data for the mlh1 rad18 strain (AID 175); settings: S. cerevisiae mlh1 rad18 strain growth inhibition, hits give high values
# Procedure, shortened: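 Compound-treated yeast growth, normalised to vehicle controls. Strain bears defined DNA repair mutations.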
# [15] = NCI Yeast Anticancer Drug Screen. Data for the rad18 strain (AID 177); settings: S. cerevisiae rad18 mutant growth inhibition, hits give high values
# Procedure, shortened: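 Inhibition values reflect reduced yeast growth compared with vehicle-treated controls, using a strain engineered with a DNA damage repair defect.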
# [16] = at 5.0 µM (retest, dose inferred, filed as 0.5)
# [17] = at 50.0 µM (retest, dose inferred, filed as 5.0)
structure (smiles),measurement,setting,value
CCC1(O)C(=O)OCc2c1cc1n(c2=O)Cc2cc3c(N)cccc3nc2-1 (stereo not drawn),growth inhibition,[1]; at 1.2 µM,-22%
same,growth inhibition,[1]; at 3.7 µM,-14%
same,growth inhibition,[1]; at 11.0 µM,-26%
same,growth inhibition,[1]; at 33.0 µM,-24%
same,growth inhibition,[1]; at 100.0 µM,-16%
same,growth inhibition,[2]; at 1.2 µM,-12%
same,growth inhibition,[2]; at 3.7 µM,7%
same,growth inhibition,[2]; at 11.0 µM,-8%
same,growth inhibition,[2]; at 33.0 µM,10%
same,growth inhibition,[2]; at 100.0 µM,-8%
same,growth inhibition,[3]; at 1.2 µM,-12%
same,growth inhibition,[3]; at 3.7 µM,-15%
same,growth inhibition,[3]; at 11.0 µM,3%
same,growth inhibition,[3]; at 33.0 µM,-5%
same,growth inhibition,[3]; at 100.0 µM,-31%
same,growth inhibition,[4]; at 1.2 µM,11%
same,growth inhibition,[4]; at 3.7 µM,38%
same,growth inhibition,[4]; [16],58%
same,growth inhibition,[4]; at 11.0 µM,64%
same,growth inhibition,[4]; at 33.0 µM,68%
same,growth inhibition,[4]; [17],79% (active)
same,growth inhibition,[4]; at 50.0 µM,56.5%
same,growth inhibition,[4]; at 100.0 µM,60%
same,growth inhibition,[5]; at 1.2 µM,-22%
same,growth inhibition,[5]; at 3.7 µM,-5%
same,growth inhibition,[5]; [16],7%
same,growth inhibition,[5]; at 11.0 µM,-12%
same,growth inhibition,[5]; at 33.0 µM,-18%
same,growth inhibition,[5]; [17],12%
same,growth inhibition,[5]; at 50.0 µM,-0.85%
same,growth inhibition,[5]; at 100.0 µM,-35%
same,growth inhibition,[6]; at 1.2 µM,-10%
same,growth inhibition,[6]; at 3.7 µM,-10%
same,growth inhibition,[6]; at 11.0 µM,-19%
same,growth inhibition,[6]; at 33.0 µM,-17%
same,growth inhibition,[6]; at 100.0 µM,-23%
same,growth inhibition,[7]; [16],24%
same,growth inhibition,[7]; [17],19%
same,growth inhibition,[7]; at 50.0 µM,-2.35%
same,growth inhibition,[8]; at 1.2 µM,-8%
same,growth inhibition,[8]; at 3.7 µM,-15%
same,growth inhibition,[8]; at 11.0 µM,-33%
same,growth inhibition,[8]; at 33.0 µM,-34%
same,growth inhibition,[8]; at 100.0 µM,-41%
same,growth inhibition,[9]; [16],21%
same,growth inhibition,[9]; [17],14%
same,growth inhibition,[9]; at 50.0 µM,-6.95%
same,growth inhibition,[10]; at 1.2 µM,-37%
same,growth inhibition,[10]; at 3.7 µM,-28%
same,growth inhibition,[10]; [16],14%
same,growth inhibition,[10]; at 11.0 µM,-34%
same,growth inhibition,[10]; at 33.0 µM,-47%
same,growth inhibition,[10]; [17],6%
same,growth inhibition,[10]; at 50.0 µM,-9.3%
same,growth inhibition,[10]; at 100.0 µM,-33%
same,growth inhibition,[11]; at 1.2 µM,-16%
same,growth inhibition,[11]; at 3.7 µM,-18%
same,growth inhibition,[11]; at 11.0 µM,-17%
same,growth inhibition,[11]; at 33.0 µM,-30%
same,growth inhibition,[11]; at 100.0 µM,-38%
same,growth inhibition,[12]; at 1.2 µM,-23%
same,growth inhibition,[12]; at 3.7 µM,-22%
same,growth inhibition,[12]; at 11.0 µM,-11%
same,growth inhibition,[12]; at 33.0 µM,-34%
same,growth inhibition,[12]; at 100.0 µM,-44%
same,growth inhibition,[13]; at 1.2 µM,-19%
same,growth inhibition,[13]; at 3.7 µM,-7%
same,growth inhibition,[13]; at 11.0 µM,0%
same,growth inhibition,[13]; at 33.0 µM,6%
same,growth inhibition,[13]; at 100.0 µM,7%
same,growth inhibition,[14]; [16],16%
same,growth inhibition,[14]; [17],16%
same,growth inhibition,[14]; at 50.0 µM,-65.3%
same,growth inhibition,[15]; at 1.2 µM,-42%
same,growth inhibition,[15]; at 3.7 µM,-37%
same,growth inhibition,[15]; at 11.0 µM,-31%
same,growth inhibition,[15]; at 33.0 µM,-26%
same,growth inhibition,[15]; at 100.0 µM,-48%

# From PubChem BioAssay (NCI)
